Where “and” joins values, the source holds several entries; their conditions need not be identical. Equal entries are not always repeated. Hit rate of the full screen: of about 5,500 compounds, about 2,000 (36%) were called active. Not shown: some 18% with an inconclusive outcome. Cut-off read from the data, not from the text of the source: active = normalized growth mostly below about 0.91 (no sharp cut-off); inconclusive = no clear call, values can overlap the other calls; inactive = mostly above about 0.92. Some of the results follow.
Test: chemical genetic growth profiling, strain panel (AID 1159580);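 note: tested at 20 µM; growth read once vehicle control cultures reached saturation at 30 °C; 1 = growth at the plate median or of vehicle wells; lower values mean less growth of the strain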
Conditions: S. cerevisiae deletion strains, growth OD
[1] = locus YHR030C, strain SLT2, hits give low values
[2] = locus YHR079C, strain IRE1, hits give low values
[3] = locus YJL095W, strain BCK1, hits give low values
[4] = locus YJR066W, strain TOR1, hits give low values
[5] = locus YLR113W, strain HOG1, hits give low values
[6] = locus YNL183C, strain NPR1, hits give low values
[7] = locus YOR231W, strain MKK1, hits give low values
[8] = locus YPL256C, strain CLN2, hits give low values

Measured: normalized growth

CC(=O)Oc1cc(C)c2c(c1C(OC(C)=O)OC(C)=O)Oc1c(c(C)c(OC(C)=O)c3c1C(OC(C)=O)OC3=O)OC2=O (stereo not drawn)
active: [5] 0.832
inactive: locus YAL013W, strain DEP1, hits give low values 0.98 | locus YBR021W, strain FUR4, hits give low values 1.01 | locus YBR229C, strain ROT2, hits give low values 0.989 | locus YCL029C, strain bik1, hits give low values 0.98 | locus YDL035C, strain GPR1, hits give low values 1.03 | locus YDL074C, strain BRE1, hits give low values 0.998 | locus YDL101C, strain DUN1, hits give low values 0.983 | locus YDL134C, strain PPH21, hits give low values 0.983 | locus YDL185W, strain tfp1, hits give low values 0.965 | locus YDL192W, strain arf1, hits give low values 1.01 | locus YDR101C, strain arx1, hits give low values 1.03 | locus YDR162C, strain NBP2, hits give low values 0.998 | locus YDR318W, strain mcm21, hits give low values 0.98 | locus YDR388W, hits give low values 0.982 | locus YDR502C, strain sam2, hits give low values 0.968 | locus YEL061C, strain CIN8, hits give low values 0.985 | locus YER110C, hits give low values 0.97 | locus YER155C, strain BEM2, hits give low values 1.01 | locus YER167W, strain BCK2, hits give low values 0.995 | locus YGL078C, strain dbp3, hits give low values 0.973 | locus YGL086W, strain mad1, hits give low values 0.995 | locus YGL248W, strain PDE1, hits give low values 0.967 | locus YGR135W, strain pre9, hits give low values 0.952 | locus YGR252W, strain gcn5, hits give low values 1.06 | [1] 0.952 | locus YHR079C, strain IRE1 (second series), hits give low values 0.983 | [2] 0.93 | locus YHR094C, strain hxt1, hits give low values 0.978 | locus YHR129C, strain ARP1, hits give low values 0.983 | locus YHR200W, strain rpn10, hits give low values 0.988 | locus YIL066C, strain RNR3, hits give low values 0.983 | locus YIL073C, strain SPO22, hits give low values 1.02 | locus YIL125W, strain kgd1, hits give low values 0.978 | locus YIR030C, strain dcg1, hits give low values 0.964 | [3] 0.988 and 0.963 | locus YJL134W, strain LCB3, hits give low values 0.985 | locus YJL168C, strain set2, hits give low values 0.991 | locus YJL187C, strain SWE1 (second series), hits give low values 0.961 | [4] 0.889 | locus YKL009W, strain mrt4, hits give low values 1 | locus YKL068W, hits give low values 0.969 | locus YKL085W, strain MDH1 (second series), hits give low values 0.97 | locus YKL085W, strain MDH1, hits give low values 0.97 | locus YKR001C, strain vps1, hits give low values 1 | locus YLR039C, strain RIC1, hits give low values 0.943 | locus YLR058C, strain SHM2, hits give low values 0.993 | locus YLR102C, strain apc9, hits give low values 0.974 | locus YLR268W, strain sec22, hits give low values 1.01 | locus YLR342W, strain FKS1 (second series), hits give low values 1.06 | locus YLR371W, strain rom2, hits give low values 0.998 | locus YLR418C, strain cdc73, hits give low values 0.989 | locus YML016C, strain PPZ1, hits give low values 0.971 | locus YML032C, strain rad52, hits give low values 0.997 | locus YML124C, strain tub3, hits give low values 0.968 | locus YMR078C, strain ctf18, hits give low values 0.978 | locus YMR223W, strain ubp8, hits give low values 0.989 | locus YMR263W, strain SAP30, hits give low values 0.982 | locus YMR307W, strain GAS1, hits give low values 1.02 | locus YNL067W, strain RPL9B, hits give low values 0.983 | locus YNL128W, strain TEP1, hits give low values 0.99 | [6] 0.911 | locus YNL233W, strain BNI4, hits give low values 0.973 | locus YNL250W, strain rad50, hits give low values 0.921 | locus YNL271C, strain bni1, hits give low values 0.968 | locus YNL298W, strain CLA4, hits give low values 0.967 | locus YNL307C, strain MCK1, hits give low values 0.974 | locus YNR052C, strain pop2, hits give low values 0.961 | locus YOL012C, strain htz1 0.831 | locus YOL147C, strain pex11, hits give low values 0.99 | locus YOR061W, strain CKA2, hits give low values 0.982 | locus YOR069W, strain VPS5, hits give low values 0.974 | locus YOR136W, strain idh2, hits give low values 1 | locus YOR144C, strain elg1, hits give low values 0.978 | locus YOR184W, strain ser1, hits give low values 1.05 | [7] 0.942 | locus YOR316C, strain cot1, hits give low values 0.978 | locus YPL055C, strain LGE1, hits give low values 1.05 | locus YPL241C, strain CIN2, hits give low values 0.989 | [8] 0.892 | locus YPR119W, strain clb2, hits give low values 0.981 | locus YPR141C, strain kar3, hits give low values 0.956 | locus YPR163C, strain tif3, hits give low values 0.974 | locus YPR167C, strain met16, hits give low values 0.979 | strain wtn01, hits give low values 1.04

CC(=O)Oc1cc(C)c2c(c1C=O)Oc1c(c(C)c(OC(C)=O)c3c1C(OC(C)=O)OC3=O)OC2=O (stereo not drawn)
active: [5] 0.821
inactive: [1] 0.877 | [2] 0.883 | [3] 0.905 | [4] 0.857 | [6] 0.853 | [7] 0.876 | [8] 0.829
